High-throughput results from PubChem.
Most compounds without a hit are left out; they make up all but 6.8% or so of the library.
T cruzi growth – blocks T. cruzi growth in NIH3T3 culture | inhibition, % at 8.34 µM | 5.9% of 77,000 active | T. cruzi beta-gal in NIH3T3, GalScreen luminescence, 90 h;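 active = mean inhibition above about 93%, with at least 55% of replicates each passing it, limit read from the data, passing the limit was not always enough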
Pf Dd2 growth – inhibitors of Plasmodium falciparum Dd2 growth | P. falciparum Dd2 growth, SYBR Green, 72 h; hits give low values | activity change, % at 10 µM | 2.3% of 94,000 active; in the data active = activity change below about -80%
C diff HTS – blocks growth of Clostridium difficile | 0.25% of 86,000 active | AID 1259249 | growth activity, negative = inhibition, % at 16 µg/mL (by protocol) | Clostridium difficile clinical isolate growth, OD600, 24 h; hits give low values;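 active = mean growth activity at or below -80% and every replicate also at or below -80%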
Numbers stand for hits; i = inactive; ? = inconclusive; nt = no result shown.

SMILES | T cruzi growth | Pf Dd2 growth | C diff HTS
C/C=C/c1ccc([C@H]2[C@H]3CN(C(=O)Nc4ccc(OC)cc4)CC(=O)N3[C@H]2CO)cc1 | nt | i | i
CNC[C@@H]1Oc2ccc(NS(=O)(=O)c3c(C)noc3C)cc2CC(=O)N([C@H](C)CO)C[C@H]1C | i | i | i
COc1ccc(NC(=O)N(C)C[C@@H]2OCCCC[C@@H](C)Oc3ccc(NS(=O)(=O)c4ccccc4)cc3C(=O)N([C@H](C)CO)C[C@@H]2C)cc1 | i | i | i
CC(C)NC(=O)Nc1ccc2c(c1)C(=O)N([C@@H](C)CO)C[C@@H](C)[C@H](CN(C)C(=O)Nc1cccc3ccccc13)OCCCC[C@H](C)O2 | i | -85.7 | i
COc1ccc2c3c([nH]c2c1)[C@@H](CO)N(C(=O)Nc1ccc(F)cc1)CC31CCN(C(=O)Cc2ccncc2)CC1 | nt | i | i
N#Cc1ccc(-c2ccc([C@@H]3[C@@H]4CN(S(=O)(=O)c5ccc(-c6ccccc6)cc5)C[C@H]3N4)cc2)cc1 | nt | i | i
COc1ccccc1CN1C[C@@H](C)[C@H](OC)CN(C)C(=O)c2ccc(NC(C)=O)cc2OC[C@H]1C | i | i | nt
COc1ccc(CN(C)C[C@@H]2Oc3ccc(NC(=O)Cc4cn(C)c5ccccc45)cc3C(=O)N([C@H](C)CO)C[C@H]2C)cc1 | i | i | i
Cc1noc(C)c1NC(=O)Nc1ccc2c(c1)C(=O)N([C@H](C)CO)C[C@@H](C)[C@H](CN(C)Cc1ccc(Cl)c(Cl)c1)OCCCC[C@H](C)O2 | i | -85.6 | i
C[C@H](CO)N1C[C@H](C)[C@H](CN(C)Cc2cccnc2)Oc2cc(-c3cccnc3)ccc2S1(=O)=O | i | i | i
C[C@@H]1CN([C@H](C)CO)C(=O)c2c(c3ccccc3n2C)-c2ccccc2CO[C@@H]1CN(C)C(=O)[C@H](C)c1ccccc1 | nt | -91 | i
COc1ccc(S(=O)(=O)N2CCCCN3[C@@H](CO)[C@H](c4ccc(-c5cccnc5)cc4)[C@@H]3C2)cc1 | i | i | i
O=C(c1cccnc1)N1CC(=O)N2[C@H](C1)[C@H](c1ccc(-c3ccc(F)cc3)cc1)[C@@H]2CO | nt | i | i
C[C@@H]1CN([C@@H](C)CO)C(=O)c2cccc(NC(=O)CCCCCC(=O)Nc3ccccc3N)c2O[C@@H]1CN(C)Cc1ccncc1 | nt | i | i
COc1ccc(-c2ccc([C@@H]3[C@@H](CO)N4C(=O)CN(C(=O)c5ccc6c(c5)OCO6)C[C@H]34)cc2)cc1 | nt | i | i
C[C@@H]1CN([C@H](C)CO)S(=O)(=O)c2ccc(C#CC(C)(C)O)cc2O[C@@H]1CN(C)C(=O)C1CC1 | i | i | nt
Cc1noc(C)c1S(=O)(=O)Nc1ccc2c(c1)C(=O)N([C@@H](C)CO)C[C@@H](C)[C@H](CN(C)S(=O)(=O)c1ccc(F)cc1)O2 | i | -85 | i
COc1ccc(S(=O)(=O)N(C)C[C@@H]2Oc3ccc(NC(=O)Nc4ccc5c(c4)OCO5)cc3C(=O)N([C@H](C)CO)C[C@H]2C)cc1 | i | i | i
COc1ccc(NC(=O)Nc2ccc3c(c2)C(=O)N([C@H](C)CO)C[C@H](C)[C@@H](CN(C)C(=O)Nc2c(C)noc2C)OCCCC[C@@H](C)O3)cc1 | i | i | i
CC(C)C#Cc1ccc([C@@H]2[C@@H](CO)N3C(=O)CN(C(=O)C4CCCCC4)C[C@@H]23)cc1 | nt | -85.1 | i
CC(C)CC#Cc1ccc2c(c1)O[C@H](CN(C)C(=O)C1CC1)[C@H](C)CN([C@@H](C)CO)S2(=O)=O | i | i | nt
C[C@H]1CN([C@@H](C)CO)C(=O)Cc2cc(NC(=O)C3CC3)ccc2O[C@H]1CN(C)C(=O)NC1CCCCC1 | i | i | i
COc1ccc2c3c([nH]c2c1)[C@H](CO)N(C(=O)Nc1ccc(F)cc1)CC31CCN(C(=O)Cc2ccncc2)CC1 | nt | -84 | i
COc1ccc(NC(=O)N2C[C@@H](O)COC[C@H]3O[C@H](CC(=O)NCc4ccccc4OC)CC[C@@H]32)cc1 | i | i | nt
Cc1ccc(S(=O)(=O)N(C)C[C@H]2OCCCC[C@@H](C)Oc3ccc(NC(=O)NC(C)C)cc3C(=O)N([C@@H](C)CO)C[C@@H]2C)cc1 | i | i | i
SMILES | T cruzi growth | Pf Dd2 growth | C diff HTS
COCC(=O)Nc1ccc2c(c1)OC[C@H](C)N(Cc1ccncc1)C[C@H](C)[C@@H](OC)CN(C)C2=O | nt | -85 | i
CCCc1cn(CC[C@@H]2CC[C@@H](NS(=O)(=O)c3ccc(-c4ccccc4)cc3)[C@H](CO)O2)nn1 | i | -93 | i
C[C@@H]1CN([C@@H](C)CO)C(=O)c2cc(NC(=O)Nc3ccc(F)cc3)ccc2O[C@@H](C)CCCCO[C@@H]1CN(C)C | i | i | i
CO[C@@H]1CN(C)C(=O)c2ccc(NC(=O)Nc3ccccc3F)cc2OC[C@@H](C)N(CC2CC2)C[C@H]1C | i | -88 | nt
C[C@H](CO)N1C[C@H](C)[C@H](CN(C)C(=O)Nc2ccccc2F)OCc2cn(nn2)CCCC1=O | i | i | i
C[C@@H]1CCCCO[C@@H](CN(C)C(=O)C2CCCCC2)[C@@H](C)CN([C@@H](C)CO)C(=O)c2cc(NC(=O)C3CCCCC3)ccc2O1 | i | -85 | i
CCCNC(=O)C[C@@H]1CC[C@@H]2[C@H](COC[C@@H](O)CN2C(=O)c2cc(Cl)cc(Cl)c2)O1 | i | i | nt
CCC(=O)N1[C@@H]2c3ccc(-c4ccccc4F)c(=O)n3C[C@H]1[C@H](CO)[C@H]2C(=O)NC1CCCC1 | i | i | i
CO[C@H]1CN(C)C(=O)c2ccc(NC(=O)C3CCCCC3)cc2OC[C@H](C)N(Cc2cccnc2)C[C@H]1C | i | i | i
Cc1ccc(S(=O)(=O)N(C)C[C@@H]2OCCCC[C@@H](C)Oc3ccc(NC(=O)Nc4ccc(C(F)(F)F)cc4)cc3C(=O)N([C@H](C)CO)C[C@H]2C)cc1 | nt | i | i
C[C@@H]1CCCCO[C@@H](CN(C)CC2CCCCC2)[C@H](C)CN([C@H](C)CO)C(=O)c2cc(NC(=O)Nc3ccccc3)ccc2O1 | i | -83.9 | i
C[C@@H]1CN([C@H](C)CO)C(=O)c2cc(NC(=O)Nc3ccccc3)ccc2O[C@@H](C)CCCCO[C@H]1CN(C)C(=O)Nc1ccc(C(F)(F)F)cc1 | nt | i | i
C[C@H]1CCCCO[C@H](CN(C)C(=O)Nc2ccc3c(c2)OCO3)[C@@H](C)CN([C@@H](C)CO)C(=O)c2cc(NC(=O)Nc3ccc(C(F)(F)F)cc3)ccc2O1 | i | ? | i
C=CC[C@H](O)c1ccc(O)c(F)c1 | nt | nt | i
C[C@H]1CN([C@@H](C)CO)C(=O)c2cc(NS(=O)(=O)c3ccc(Cl)cc3)ccc2O[C@@H]1CN(C)Cc1ccc(C(=O)Nc2ccccc2N)cc1 | i | i | i
COc1ccc(CN(C)C[C@@H]2Oc3ccc(NC(=O)CCCCCC(=O)Nc4ccccc4N)cc3CC(=O)N([C@H](C)CO)C[C@@H]2C)cc1 | nt | -85 | i
COc1ccc(C#Cc2ccc3c(c2)O[C@@H](CN(C)S(=O)(=O)c2ccccc2F)[C@H](C)CN([C@@H](C)CO)S3(=O)=O)cc1 | nt | -82.0 | i
CC(C)NC(=O)N[C@H]1C=C[C@@H](CC(=O)NC2Cc3ccccc3C2)O[C@H]1CO | i | i | i
CCC(=O)N1CCCCN2[C@H](CO)[C@H](c3ccc(C#Cc4cccnc4)cc3)[C@@H]2C1 | i | i | i
COc1ccccc1CNC(=O)C[C@H]1C[C@@H]2c3cc(NC(=O)Nc4ccc(C(F)(F)F)cc4)ccc3O[C@@H]2[C@H](CO)O1 | i | i | i
Cc1ccc(S(=O)(=O)Nc2ccc3c(c2)C(=O)N([C@@H](C)CO)C[C@H](C)[C@@H](CN(C)S(=O)(=O)c2ccc(Cl)cc2)OCCCC[C@H](C)O3)cc1 | i | -86 | i
COc1ccc2c3c([nH]c2c1)[C@H](CO)N(C(=O)Nc1ccccc1F)CC31CCN(C(C)=O)CC1 | nt | i | i
C[C@@H]1CCCCO[C@@H](CN(C)C(=O)Nc2ccc3c(c2)OCO3)[C@@H](C)CN([C@@H](C)CO)C(=O)c2cc(NC(=O)Nc3ccc(F)cc3)ccc2O1 | i | -83 | i
CNC[C@@H]1Oc2ccc(NC(=O)C3CC3)cc2CC(=O)N([C@H](C)CO)C[C@@H]1C | i | i | i
